Structures are written as SMILES. This is part of a sample that, as a whole, favours compounds with a hit. Of some 79,000 tested, about 15% had one in any assay. Unmarked numbers belong to inactive results. The source made the active and inactive calls. Rule as the data show it: active = growth inhibition above about 70%; inactive = the rest. Where a SMILES comes first, the peptide text is derived from it. [ ]: non-standard residue; d: D form. ξ: configuration not given here. ξA = CC(N)C(=O)O

Test [1] is described as follows: NCI Yeast Anticancer Drug Screen. Data for the rad50 strain (AID 155).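 Also: 0% = growth of vehicle-only cultures of the same strain.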 To be noted: S. cerevisiae rad50 strain growth inhibition; at 50.0 µM; active compounds read high. The method in brief:
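Vehicle-treated cultures provide the reference for the growth inhibition reported for compound-exposed, repair-deficient yeast.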

Test [2] can be described thus: NCI Yeast Anticancer Drug Screen. Data for the mec2-1 strain (AID 157). The settings on record: S. cerevisiae mec2-1 strain, at 50.0 µM, active compounds read high. The method in brief: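 Cells of the genetically defined mec2-1 yeast strain are incubated with test compound. Inhibition of growth is calculated against vehicle-treated controls.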
Test [3] can be described thus: NCI Yeast Anticancer Drug Screen. Data for the sgs1 mgt1 strain (AID 161).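 Also: 0% = growth of cultures given vehicle only.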 To be noted: S. cerevisiae sgs1 mgt1 strain, at 50.0 µM, active compounds read high. The method in brief: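 Read-out: growth inhibition vs vehicle controls. Cells: mutant yeast strain deficient in DNA damage repair.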
The nature of test [4]: NCI Yeast Anticancer Drug Screen. Data for the cln2 rad14 strain (AID 165).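 Also: 0% = growth equal to vehicle treated cultures.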 To be noted: S. cerevisiae cln2 rad14 strain, at 50.0 µM, active compounds read high. The method in brief:
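The screen exposed genetically defined yeast (cln2 rad14) to test compounds and scored growth inhibition relative to vehicle-treated controls.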

The nature of test [5]: NCI Yeast Anticancer Drug Screen. Data for the bub3 strain (AID 167). To be noted: S. cerevisiae bub3 mutant strain, at 50.0 µM, active compounds read high. The method in brief: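 Mutant yeast screening strain plus compound; vehicle-treated cultures serve as the 0% inhibition reference.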
Test [6] can be described thus: NCI Yeast Anticancer Drug Screen. Data for the mlh1 rad18 strain (AID 175). To be noted: S. cerevisiae mlh1 rad18 strain growth inhibition; at 50.0 µM; active compounds read high. The essentials: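 Compound-treated yeast growth, normalised to vehicle controls. Strain bears defined DNA repair mutations.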

Regarding `C[C@@H]1S[C@H](c2c(F)cccc2Cl)n2c1nc1ccccc12`, the growth inhibition in test [1] was 78.7% (active); in test [2] it was 82.7% (active); in test [3], 86.6% (active); in test [4], 82.2% (active); in test [5] it was 68.2%; in test [6] it was 78.1% (active).
Regarding `C/C(=C\C(=N\Nc1nc(C)cc(=O)[nH]1)c1ccccc1)c1ccccc1`, the growth inhibition in test [1] was 12.4%; in test [2] it was -11.4%; in test [3] it was -8.75%; in test [4], 3.45%; in test [5], 6.8%; in test [6] it was -2.2%.
Turning to `CCOC(=O)C(=CN1CCCCCC1)C(=O)OCC`, the growth inhibition in test [1] was 19.8%; in test [2], 13.2%; in test [3], 13.2%; in test [4], 6.1%; in test [5] it was -0.25%; in test [6], 32.5%.
In the case of `O=C(Nc1ccc(Cl)cc1[N+](=O)[O-])N1CCN(c2ccccc2)CC1`, the growth inhibition in test [1] was -8.35%; in test [2] it was 21.9%; in test [3] it was 29.4%; in test [4], -10.3%; in test [5] it was 44.3%; in test [6], 28.1%.
Turning to `Cc1c2ccccc2nc(CSCC(O)CO)[n+]1[O-]` (stereo not given), the growth inhibition in test [1] was -8.4%; in test [2], 10.7%; in test [3], 12.3%; in test [4], -55.6%; in test [5], 14.4%; in test [6], 6.85%.
`CCN(CC)c1ccc2cc(-c3nc4ccccc4n3C)c(=O)oc2c1`: the growth inhibition in test [1] was 14.8%; in test [2], -6%; in test [3], 2.2%; in test [4], 6.55%; in test [5], 1.35%; in test [6] it was 14.1%.
Take `ClCCOCc1ccc(Cl)c(Cl)c1`: the growth inhibition in test [1] was 8.8%; in test [2], -16.9%; in test [3], 6.15%; in test [4], -13.5%; in test [5], -18%; in test [6], 9%.
With `O=C1NC(=O)C2(CCN(Cc3ccccc3)CC2)N1c1ccccc1`, the growth inhibition in test [1] is 8.95%; in test [2] it was 0.1%; in test [3], -5.1%; in test [4], 6%; in test [5], 13.3%; in test [6], 3.15%.
On to `CC(NC(=O)CNC(=O)CNC(=O)CNC(=O)CN)C(=O)O` (stereo not given) (H-GGGG[ξA]-OH), for which the growth inhibition in test [1] is -26.9%; in test [2], -30.9%; in test [3], -8.55%; in test [4], -10.6%; in test [5], -14.5%; in test [6], -31.6%.
As to `CCOC(=O)c1nc2ccccc2nc1NCc1ccc(Cl)cc1Cl`, the growth inhibition was 6.45% in test [1]; 19% in test [2]; -24.7% in test [3]; 8% in test [4]; -16.6% in test [5]; -30.9% in test [6].
`C#CCOc1ccc(O)c(C(=O)OCCCOC(=O)c2cc(OCC#C)ccc2O)c1`: the growth inhibition in test [1] was 16.1%; in test [2], 6.95%; in test [3], -3.9%; in test [4], 16.9%; in test [5], -2.1%; in test [6], 15.1%.
`CC12OC(=O)CC1C(c1ccccc1)(c1ccccc1)O2` (stereo not given): the growth inhibition in test [1] was -7%; in test [2], -8%; in test [3], 4.1%; in test [4] it was -50.2%; in test [5], 2.75%; in test [6], -1.85%.
Turning to `CON(C)S(=O)(=O)c1ccc(Cl)cc1`, the growth inhibition was 7.75% in test [1]; -9.5% in test [2]; -4.15% in test [3]; -18.9% in test [4]; -2.25% in test [5]; -6.2% in test [6].
Regarding `CSc1nc(N)c(NS(=O)(=O)c2ccccc2)c(=O)[nH]1`, the growth inhibition in test [1] is -10.6%; in test [2], -18.1%; in test [3] it was -17.6%; in test [4], -2.9%; in test [5], 6.95%; in test [6], 6.05%.
On to `CS(=O)(=O)OC1COCC1OS(C)(=O)=O` (stereo not given), for which the growth inhibition in test [1] is 8%; in test [2], 6.15%; in test [3], 9.05%; in test [4] it was -0.8%; in test [5], -5.3%; in test [6], -6.1%.
On to `CN(C)c1ccc(C=C(C(=O)O)C(=O)O)cc1`, for which the growth inhibition is -5.2% in test [1]; 15.3% in test [2]; -8.1% in test [3]; 19.4% in test [4]; 15.7% in test [5]; 15.5% in test [6].
In the case of `O=S(=O)(O)c1cc(O)c2c(N=Nc3c(S(=O)(=O)O)cc4cc(S(=O)(=O)O)cc(N=Nc5c(S(=O)(=O)O)cc6cc(S(=O)(=O)O)cc(O)c6c5O)c4c3O)cc(S(=O)(=O)O)cc2c1`, the growth inhibition was -4.7% in test [1]; 26.6% in test [2]; 5.45% in test [3]; -14.8% in test [4]; -7.6% in test [5]; 8.5% in test [6].
For `CCCCCCCCCCCCS(=O)(=O)N/N=C(\c1ccccc1Cl)N1CCOCC1`, the growth inhibition in test [1] was 48.2%; in test [2], 33.5%; in test [3], 45.9%; in test [4], 48.2%; in test [5], 55.8%; in test [6], 51.2%.
For the compound `NC(=O)C(CC(=O)O)NC(=O)c1ccccc1` (stereo not given), the growth inhibition in test [1] was 8.05%; in test [2], 1.15%; in test [3] it was 3.45%; in test [4], -35%; in test [5], -10.7%; in test [6] it was 10.1%.
Consider `CC(=O)Oc1cc2c(c3ccccc13)CCC2=O`, for which the growth inhibition in test [1] was 13.4%; in test [2] it was 7.2%; in test [3], -7.85%; in test [4] it was -0.9%; in test [5], 20.4%; in test [6] it was 6.05%.

The values above are taken from PubChem BioAssay (NCI).
